A selection: hits, their analogues and other compounds. The true share with any hit is near 2.8%.
PI5P4K alpha inh – inhibitors of human PI5P4K alpha | 330,000 tested, 1.2% active | PI5P4Kalpha enzyme, ADP-Glo luminescence, 60 min; hits give low values | max response, % | P48426; active = max response of -50% or lower; inconclusive = between -30% and -50%; inactive = -30% or higher; note: value at the top dose of about 77 µM; % is set by controls: 0 for no effect and ±100 for the full control effect
Target sequence (P48426 whole entry, looked up): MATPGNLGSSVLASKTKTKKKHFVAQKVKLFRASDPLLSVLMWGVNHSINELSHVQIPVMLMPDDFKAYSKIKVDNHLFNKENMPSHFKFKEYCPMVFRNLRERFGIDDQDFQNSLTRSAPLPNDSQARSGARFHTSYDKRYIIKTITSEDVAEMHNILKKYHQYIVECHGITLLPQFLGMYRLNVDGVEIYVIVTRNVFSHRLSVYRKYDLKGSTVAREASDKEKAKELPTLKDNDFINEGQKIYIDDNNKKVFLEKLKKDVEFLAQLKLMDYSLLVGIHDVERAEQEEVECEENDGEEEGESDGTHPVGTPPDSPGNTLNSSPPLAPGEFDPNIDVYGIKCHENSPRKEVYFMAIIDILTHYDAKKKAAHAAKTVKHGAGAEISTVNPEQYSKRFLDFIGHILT
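Human PI5P4Kalpha with substrate in 0.038 M HEPES pH 7.4, 0.28 mM EGTA, 0.1% CHAPS, 5% DMSO; reaction started with 5 microM ATP (final), 60 min at room temperature. ADP formed read by ADP-Glo luminescence.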
Pol eta inh-1 – DNA polymerase eta (human) inhibition | Q9Y253 | recombinant Pol eta, fluorescent DNA replication assay | 390,000 tested, 1.2% active | Potency, µM (top dose mostly 114 µM), inactives show at the top dose activity change, negative = inhibition, most hits filed as inhibitors; note: potency is the fitted concentration of half-maximal effect; % is set by controls: 0 for no effect and ±100 for the full control effect
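Fluorescent replication assay: 50 nM final substrate added after a 15 min room-temperature compound preincubation with 10 nM enzyme. Signal taken at 0 min and again at 10 min.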
Pol kappa inh-1 – DNA polymerase kappa (human) inhibition; purified Pol kappa, fluorescent DNA synthesis assay, 10 min; Q9UBT6; Potency, µM (series often up to 107 µM), for the others: at the top dose activity, negative = inhibition, most hits filed as inhibitors; 400,000 tested, 0.53% active; AID 588579; note: potency is the fitted concentration of half-maximal effect; % is set by controls: 0 for no effect and ±100 for the full control effect
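50 nM final substrate added after 15 min RT preincubation of 10 nM Pol kappa with compound; fluorescence read at 0 and 10 min.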
Pol iota inh – inhibitors of human DNA polymerase iota; Q9UNA4; Pol iota fluorescent replication assay, 10 min; Potency, µM (doses to about 115 µM), inactives show at the highest dose activity, negative = inhibition, hits mostly inhibitors; 390,000 tested, 1% active; AID 588590; note: potency is the fitted concentration of half-maximal effect
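Fluorescent replication assay read twice, at 0 min and 10 min after adding 50 nM (final) substrate. Enzyme (10 nM) and compounds were first incubated 15 min at room temperature; enzyme-free buffer wells were negative controls.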
POLB inh – blocks human DNA polymerase beta activity. P06746. Pol beta primer extension/strand displacement, fluorescence kinetic. Potency, µM (series often up to 114 µM), for inactives: top-dose activity change, negative = inhibition, most hits filed as inhibitors. 340,000 tested, 1.3% active. AID 485314; note: potency is the fitted concentration of half-maximal effect; % is set by controls: 0 for no effect and ±100 for the full control effect
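Homogeneous kinetic assay of primer extension and strand displacement by 10 nM Pol beta, preincubated 15 min at room temperature with compound before 50 nM substrate (final) was added. Read at 0 and 10 min; four-parameter Hill fit.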
WRN inhibitor – inhibitors of human WRN helicase. Q14191. WRN helicase unwinding, fluorescent forked duplex, kinetic. Potency, µM (series often up to 114 µM), for the others: at the highest dose activity change, negative = inhibition, actives largely listed as inhibitors. 360,000 tested, 0.46% active. AID 651768; note: potency is the fitted concentration of half-maximal effect; % is set by controls: 0 for no effect and ±100 for the full control effect; nearly all actives have a fitted effect of over 55% in size
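Kinetic red-fluorescence monitoring (525/598 nm) tracks WRN helicase activity after 100 nM fluorophore-quencher forked duplex and 2 mM ATP are added to 20 nM enzyme pretreated 15 min at room temperature with compound.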
Pol kappa inh-2 – Pol kappa (human) inhibition, cherry-pick confirmation; 920 tested, 76% active; purified Pol-kappa, fluorescent strand-displacement substrate; Potency, µM, usual class: inhibitors; shares compounds with Pol eta inh-1; note: potency is the fitted concentration of half-maximal effect
Pol eta inh-2 – Pol eta (human) inhibition, cherry-pick confirmation. Potency, µM, most hits filed as inhibitors. shares compounds with Pol eta inh-1. AID 720502. 2,600 tested, 64% active. Pol eta primer extension, TAMRA/BHQ fluorescence, 10 min; note: potency is the fitted concentration of half-maximal effect
Active calls of the source: *; [ ] = another dose, or the depositor's remark. Unless noted, calls come from the whole dose curve; as a rule, active = well fitted curve in the direction sought with a large enough effect; inconclusive = small, poorly fitted or top-dose-only effect, or another doubt; inactive = no such curve, though single readings can be large; an effect the other way counts as inactive or inconclusive.

`O=C(COC(=O)C1CC1)Nc1ncc(Cl)cc1Cl` gave PI5P4K alpha inh -16.6, Pol eta inh-1 28.2µM*, Pol kappa inh-1 -38.2%, Pol iota inh inconclusive, WRN inhibitor inconclusive and Pol eta inh-2 47.8*.
For COc1ccc(CCn2c(NN=C(C)C)nc3c2c(=O)[nH]c(=O)n3C)cc1 the results were PI5P4K alpha inh -18.6, Pol eta inh-1 -0.1%, Pol kappa inh-1 -23.9%, Pol iota inh inconclusive, POLB inh 0.2% and WRN inhibitor -4.0%.
Screening Cc1cc(C2(c3ccc(O)c(C)c3)OC(=O)c3ccccc32)ccc1O returned PI5P4K alpha inh inconclusive, Pol eta inh-1 inconclusive, Pol kappa inh-1 -35.4%, Pol iota inh inconclusive, POLB inh 35.5µM*, WRN inhibitor -35.9%[57.1 µM] and Pol eta inh-2 inconclusive.
COc1cc(C(=O)Nc2nc3ccc(S(C)(=O)=O)cc3s2)cc(OC)c1C was read as PI5P4K alpha inh -11.8, Pol eta inh-1 4.3%, Pol kappa inh-1 -6.2%, Pol iota inh 38.0%, POLB inh -9.1% and WRN inhibitor 6.1%.
Screening Cc1nc(SCC(=O)NCc2ccco2)nc(C)c1C returned Pol eta inh-1 -15.1%, Pol kappa inh-1 -0.9%, Pol iota inh 2.8%, POLB inh -11.3% and WRN inhibitor 7.3%.
`CCc1nn2c(-c3ccccc3OC)ccnc2c1-c1ccccc1` gave Pol eta inh-1 -25.5%, Pol kappa inh-1 -7.7%, Pol iota inh -9.6% and POLB inh -3.8%.
`Cc1ccc(S(=O)(=O)N/N=C\c2ccc(C)o2)cc1` gave Pol eta inh-1 44.7µM*, Pol kappa inh-1 inconclusive, Pol iota inh inconclusive, POLB inh 39.8µM*, WRN inhibitor -20.1%[11.6 µM] and Pol eta inh-2 67.5*.
Screening CC1=C(C(=O)OCc2ccccc2)C(c2ccc3ccccc3c2)NC(=O)N1CCCCCC(=O)O (stereo unspecified) returned PI5P4K alpha inh inconclusive, Pol eta inh-1 -11.8%, Pol kappa inh-1 -20.3%, Pol iota inh 9.6%, POLB inh -1.2% and WRN inhibitor -10.4%.
`O=C(Oc1ccccc1F)c1ccc2c(=O)n3c(nc2c1)CCC3` gave PI5P4K alpha inh -1.3, Pol eta inh-1 inconclusive, Pol kappa inh-1 -27.8%, Pol iota inh inconclusive, WRN inhibitor -17.1% and Pol eta inh-2 67.5*.
Screening O=C(/C=C/c1ccco1)Nc1cccc(NC(=O)/C=C/c2ccco2)n1 returned PI5P4K alpha inh -58.4*, Pol eta inh-1 20µM*, Pol kappa inh-1 -29.8%, Pol iota inh 35.5µM*, POLB inh 25.1µM*, WRN inhibitor -15.7%[11.6 µM] and Pol eta inh-2 inconclusive.
Screening Cc1cc(C)cc(OCc2cc(=O)n3c(-c4ccccc4)csc3n2)c1 returned Pol eta inh-1 inconclusive, Pol kappa inh-1 inconclusive, Pol iota inh inconclusive, POLB inh 12.6µM*, Pol kappa inh-2 inconclusive and Pol eta inh-2 inconclusive.
Screening Cc1ccc(C(=O)N/C(=C/c2ccco2)C(=O)Nc2cccc(C(=O)O)c2)cc1 returned PI5P4K alpha inh -52.5*, Pol eta inh-1 22.4µM*, Pol kappa inh-1 inconclusive, Pol iota inh inconclusive, POLB inh 1.5%, WRN inhibitor -24.2% and Pol eta inh-2 inconclusive.
Screening O=C(O)C1Cc2ccccc2CN1C(=O)COc1ccc(Br)cc1 (stereo unspecified) returned PI5P4K alpha inh 2.5, Pol eta inh-1 10µM*, Pol kappa inh-1 79.4µM*, Pol iota inh inconclusive, POLB inh 31.6µM*, WRN inhibitor -19.4% and Pol eta inh-2 26.9*.
O=C1C(=Cc2cccs2)C(=O)c2ccccc21 was read as PI5P4K alpha inh 9.2, Pol eta inh-1 -3.6%, Pol kappa inh-1 -21.2%, Pol iota inh -24.9%, POLB inh 10.3% and WRN inhibitor -18.8%.
For Cc1ccc(NC(=O)CCC(=O)c2ccc(Cl)s2)nc1 the results were PI5P4K alpha inh inconclusive, Pol eta inh-1 39.8µM*, Pol kappa inh-1 inconclusive, Pol iota inh inconclusive, WRN inhibitor -22.4% and Pol kappa inh-2 inconclusive.
For Cc1c(C(=O)O)cccc1-c1ccc(/C=N/n2cnnc2)o1 the results were PI5P4K alpha inh -4.7, Pol eta inh-1 20µM*, Pol kappa inh-1 89.1µM*, Pol iota inh 35.5µM*, POLB inh 25.1µM*, WRN inhibitor -6.3%[11.6 µM], Pol kappa inh-2 15* and Pol eta inh-2 47.8*.
O=C(/C=C/c1ccco1)Nc1ccccc1C(=O)Nc1cccc(C(=O)O)c1 was read as PI5P4K alpha inh -7.7, Pol eta inh-1 17.8µM*, Pol kappa inh-1 inconclusive, Pol iota inh 20µM*, POLB inh -49.7%, WRN inhibitor inconclusive, Pol kappa inh-2 23.8* and Pol eta inh-2 30.1*.
`O=C(Nc1cccc(S(=O)(=O)N2CCCC2)c1)[C@@H]1O[C@H](CO)[C@@H](O)[C@H]1O` gave PI5P4K alpha inh 7.3 and WRN inhibitor -0.1%.
`Cc1cc(/C=C2/SC(=O)NC2=O)c(C)n1-c1ccc(N2CCOCC2)cc1` gave PI5P4K alpha inh 1.7, Pol eta inh-1 2.1%, Pol kappa inh-1 -10.3%, Pol iota inh inconclusive, POLB inh 12.8% and WRN inhibitor -2.3%.
Cc1ccc(NC(=O)CSc2nc(-c3ccco3)nc3cc(=O)[nH]n23)c(Cl)c1 was read as PI5P4K alpha inh inconclusive, Pol eta inh-1 44.7µM*, Pol kappa inh-1 inconclusive, Pol iota inh 39.8µM*, POLB inh 50.1µM*, WRN inhibitor -9.0%[11.6 µM] and Pol eta inh-2 47.8*.
Screening O=C(Nc1scc(-c2ccccc2)c1C(=O)O)c1ccc(F)cc1 returned PI5P4K alpha inh inconclusive, Pol eta inh-1 -10.1%, Pol kappa inh-1 -7.2%, Pol iota inh -1.2%, POLB inh 24.1% and WRN inhibitor -10.3%.
